# How the values were obtained:
# Test in all cases: DAPPL (digital affinity profiling via proximity ligation, sequencing); 10 mM Tris-HCl pH 7.5, 50 mM NaCl, 1 mM DTT, 4% glycerol, room temperature, 30 min; GST-TFs on glutathione beads, 16-mer random dsDNA library, 0.1% formaldehyde crosslink after washing; high values mean tight binding
# Settings in all cases: protein: recombinant; tags: N-terminal GST; dsDNA, one strand shown
# FLI1 = target: T1, FLI1 (Homo sapiens, UniProt Q01543 1-452)
# T1 sequence: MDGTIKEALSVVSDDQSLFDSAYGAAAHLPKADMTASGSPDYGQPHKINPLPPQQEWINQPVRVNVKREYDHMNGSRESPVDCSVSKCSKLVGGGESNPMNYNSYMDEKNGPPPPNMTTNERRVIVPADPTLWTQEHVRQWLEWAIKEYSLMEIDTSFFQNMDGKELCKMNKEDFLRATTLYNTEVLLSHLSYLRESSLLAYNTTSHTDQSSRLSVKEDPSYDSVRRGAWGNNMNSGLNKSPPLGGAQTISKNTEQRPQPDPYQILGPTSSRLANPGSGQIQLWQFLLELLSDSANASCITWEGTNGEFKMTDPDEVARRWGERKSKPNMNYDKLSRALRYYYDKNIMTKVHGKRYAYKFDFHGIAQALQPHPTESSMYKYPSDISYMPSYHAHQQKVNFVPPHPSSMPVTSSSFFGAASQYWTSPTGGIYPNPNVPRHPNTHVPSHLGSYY
# Procedure, shortened: (§1)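 A tag-only sample was pooled with DNA-barcoded human transcription factors that had been expressed in yeast as GST fusions and captured on glutathione beads. The pools were incubated for 30 min at room temperature with 200 nmole of a random double-stranded 16-mer DNA library in Tris/NaCl/DTT/glycerol buffer, then washed, crosslinked with 0.1% formaldehyde, proximity-ligated (BsaI/T4 ligase, 1 h, 37 °C), PCR-amplified and sequenced on an Illumina NextSeq500. Binding signal is each hexamer's read frequency for a factor divided by its frequency for the tag-only sample.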
# ELK1 = target: T2, ELK1 (Homo sapiens, UniProt P19419 1-428)
# T2 sequence: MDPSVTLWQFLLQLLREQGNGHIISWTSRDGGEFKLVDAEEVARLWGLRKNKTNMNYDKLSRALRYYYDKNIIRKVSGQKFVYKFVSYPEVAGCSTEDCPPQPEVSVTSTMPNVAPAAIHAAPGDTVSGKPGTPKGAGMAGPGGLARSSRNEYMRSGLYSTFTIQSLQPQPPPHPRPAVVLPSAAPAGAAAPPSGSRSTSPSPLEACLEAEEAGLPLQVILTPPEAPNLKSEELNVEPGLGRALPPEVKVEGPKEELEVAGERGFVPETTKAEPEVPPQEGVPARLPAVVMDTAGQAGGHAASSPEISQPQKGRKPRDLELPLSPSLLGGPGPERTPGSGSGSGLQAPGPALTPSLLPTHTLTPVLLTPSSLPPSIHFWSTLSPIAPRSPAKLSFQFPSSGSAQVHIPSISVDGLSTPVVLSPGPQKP
# Procedure, shortened: as §1
# GABPA = target: T3, GABPA (Homo sapiens, UniProt Q06546 1-454)
# T3 sequence: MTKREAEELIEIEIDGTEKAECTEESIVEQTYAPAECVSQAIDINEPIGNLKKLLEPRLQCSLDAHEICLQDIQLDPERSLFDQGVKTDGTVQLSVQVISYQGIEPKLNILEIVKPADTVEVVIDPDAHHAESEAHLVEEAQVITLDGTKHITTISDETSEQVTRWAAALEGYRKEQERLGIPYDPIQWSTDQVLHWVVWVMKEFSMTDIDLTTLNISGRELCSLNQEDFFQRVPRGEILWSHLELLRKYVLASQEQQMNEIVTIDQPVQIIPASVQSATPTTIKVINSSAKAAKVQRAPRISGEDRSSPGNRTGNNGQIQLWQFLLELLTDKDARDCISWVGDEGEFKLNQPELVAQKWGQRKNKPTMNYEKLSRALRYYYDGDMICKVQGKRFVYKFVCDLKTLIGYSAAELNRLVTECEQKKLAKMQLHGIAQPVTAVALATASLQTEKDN
# Procedure, shortened: as §1
# ERG = target: T4, ERG (Homo sapiens, UniProt P11308 1-479)
# T4 sequence: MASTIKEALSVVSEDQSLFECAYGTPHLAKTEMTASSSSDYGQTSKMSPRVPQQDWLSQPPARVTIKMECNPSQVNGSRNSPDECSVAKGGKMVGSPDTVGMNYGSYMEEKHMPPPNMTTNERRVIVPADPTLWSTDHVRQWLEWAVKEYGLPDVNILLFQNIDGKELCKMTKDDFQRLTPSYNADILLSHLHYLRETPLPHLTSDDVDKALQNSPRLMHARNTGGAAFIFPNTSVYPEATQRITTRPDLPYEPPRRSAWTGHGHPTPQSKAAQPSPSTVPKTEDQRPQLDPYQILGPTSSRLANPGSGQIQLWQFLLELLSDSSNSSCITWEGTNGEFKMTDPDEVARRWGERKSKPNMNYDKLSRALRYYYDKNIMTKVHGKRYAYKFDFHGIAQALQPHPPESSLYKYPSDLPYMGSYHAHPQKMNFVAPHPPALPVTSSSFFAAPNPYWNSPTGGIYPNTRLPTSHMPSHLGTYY
# Procedure, shortened: as §1
# ELF1 = ELF1 (Homo sapiens, UniProt P32519 1-619)
# Procedure, shortened: as §1
# EHF = target: T5, EHF (Homo sapiens, UniProt Q9NZC4 1-300)
# T5 sequence: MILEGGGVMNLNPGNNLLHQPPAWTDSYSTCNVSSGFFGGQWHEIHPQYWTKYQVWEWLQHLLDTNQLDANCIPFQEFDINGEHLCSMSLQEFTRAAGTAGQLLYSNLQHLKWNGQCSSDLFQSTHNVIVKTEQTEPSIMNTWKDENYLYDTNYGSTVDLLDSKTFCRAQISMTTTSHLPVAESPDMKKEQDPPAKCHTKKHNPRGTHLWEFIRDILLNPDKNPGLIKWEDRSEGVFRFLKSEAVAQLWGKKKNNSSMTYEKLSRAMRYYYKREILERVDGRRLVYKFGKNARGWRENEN
# Procedure, shortened: as §1
# SPI1 = SPI1 (Homo sapiens, UniProt P17947 1-270)
# Procedure, shortened: as §1
# SPIB = SPIB (Homo sapiens, UniProt Q01892 1-262)
# Procedure, shortened: as §1
# ELK3 = target: T6, ELK3 (Homo sapiens, UniProt P41970 1-407)
# T6 sequence: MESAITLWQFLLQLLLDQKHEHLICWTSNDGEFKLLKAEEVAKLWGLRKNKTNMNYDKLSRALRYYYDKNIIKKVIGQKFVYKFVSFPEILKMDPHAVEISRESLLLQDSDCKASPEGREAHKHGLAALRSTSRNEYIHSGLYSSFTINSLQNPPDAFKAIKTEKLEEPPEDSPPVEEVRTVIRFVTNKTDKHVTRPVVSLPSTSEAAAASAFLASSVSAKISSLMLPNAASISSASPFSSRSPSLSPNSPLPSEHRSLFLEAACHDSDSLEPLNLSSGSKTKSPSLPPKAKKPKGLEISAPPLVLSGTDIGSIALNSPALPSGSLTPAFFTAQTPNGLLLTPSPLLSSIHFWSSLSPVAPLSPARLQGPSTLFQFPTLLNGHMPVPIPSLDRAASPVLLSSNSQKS
# Procedure, shortened: as §1
# Sequence of SPIB (Q01892 whole entry): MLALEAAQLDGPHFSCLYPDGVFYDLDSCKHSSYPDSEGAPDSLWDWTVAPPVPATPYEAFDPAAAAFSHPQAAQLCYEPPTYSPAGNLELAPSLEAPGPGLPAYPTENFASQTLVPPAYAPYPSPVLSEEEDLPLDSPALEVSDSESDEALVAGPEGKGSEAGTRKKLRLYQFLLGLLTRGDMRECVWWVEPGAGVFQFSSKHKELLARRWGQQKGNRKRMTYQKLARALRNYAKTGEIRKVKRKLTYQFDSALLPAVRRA
# Sequence of ELF1 (P32519 whole entry): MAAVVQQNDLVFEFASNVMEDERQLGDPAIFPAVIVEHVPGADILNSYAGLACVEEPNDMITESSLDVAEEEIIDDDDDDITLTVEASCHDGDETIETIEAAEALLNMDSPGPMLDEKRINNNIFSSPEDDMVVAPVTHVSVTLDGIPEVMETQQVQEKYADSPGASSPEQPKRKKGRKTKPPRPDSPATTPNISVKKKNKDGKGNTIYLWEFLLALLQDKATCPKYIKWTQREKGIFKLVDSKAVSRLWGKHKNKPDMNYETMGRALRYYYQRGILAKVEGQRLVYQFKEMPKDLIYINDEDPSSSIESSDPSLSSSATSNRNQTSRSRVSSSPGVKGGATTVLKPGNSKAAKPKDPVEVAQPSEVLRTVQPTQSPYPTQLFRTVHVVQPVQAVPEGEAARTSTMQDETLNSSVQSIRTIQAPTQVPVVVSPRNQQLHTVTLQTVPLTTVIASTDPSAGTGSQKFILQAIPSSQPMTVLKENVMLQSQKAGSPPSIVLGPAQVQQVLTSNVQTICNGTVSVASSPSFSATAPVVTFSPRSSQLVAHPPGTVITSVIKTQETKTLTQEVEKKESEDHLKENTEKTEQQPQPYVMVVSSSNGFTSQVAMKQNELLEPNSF
sequence,measurement,setting,value
GAATTT,binding signal,FLI1,"1.21 fold enrichment (6-mer frequency, TF over GST control)"
same,binding signal,ELK1,"1.11 fold enrichment (6-mer frequency, TF over GST control)"
same,binding signal,GABPA,"1.21 fold enrichment (6-mer frequency, TF over GST control)"
same,binding signal,ERG,"1.24 fold enrichment (6-mer frequency, TF over GST control)"
same,binding signal,ELF1,"1.17 fold enrichment (6-mer frequency, TF over GST control)"
same,binding signal,EHF,"1.13 fold enrichment (6-mer frequency, TF over GST control)"
same,binding signal,SPI1,"1.24 fold enrichment (6-mer frequency, TF over GST control)"
same,binding signal,SPIB,"1.28 fold enrichment (6-mer frequency, TF over GST control)"
same,binding signal,ELK3,"1.19 fold enrichment (6-mer frequency, TF over GST control)"

# From publication PMC7862700, “An all-to-all approach to the identification of sequence-specific readers for epigenetic DNA modifications on cytosine”
